Laboratory results reported in PubChem BioAssay (NCI).
The panel holds about 79,000 compounds, 15% with a hit somewhere; the sample as a whole holds those more often. Unmarked numbers belong to inactive results. Calls of active or inactive are those of the source. Cut-off read from the data, not from the text of the source: active = growth inhibition above about 70%; inactive = the rest.

Assay: NCI Yeast Anticancer Drug Screen. Data for the mlh1 rad18 strain (AID 175)
Conditions: S. cerevisiae mlh1 rad18 strain growth inhibition, stronger effect = higher value; at 50.0 µM unless noted
In short: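 A repair-deficient yeast strain is exposed to test compound, and growth is scored relative to vehicle-treated controls.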

First: O=C(OCC1OCOC2C(COC(=O)c3ccccc3)OCOC12)c1ccccc1 (stereo not given)
Second: CCCOC(=O)C1C(=O)CC(c2ccccc2)C1c1ccccc1 (stereo not given)
The growth inhibition of the first is higher: 15.7% for the first, -0.4% for the second.

First: CCOC(=O)/N=N/C(C)(C)OC(C)=O
Second: CCC(O)C(C)(C)[N+](=O)[O-] (stereo not given)
The growth inhibition of the first is lower: -21.1% for the first, 0.35% for the second.

Compared with `CC(=O)CC(C[N+](=O)[O-])c1ccccc1` (stereo not given), `CN(C)CCC(C#N)c1ccccc1` (stereo not given) is higher in growth inhibition: -6.9% for the first, -5.55% for the second.

Compared with `O=c1cc(-c2ccccc2)[nH]c2c(F)ccc(F)c12`, `COc1ccc(-c2oc(=O)c3ccccc3c2-c2ccccc2)cc1` is higher in growth inhibition: -18.9% for the first, 6.4% for the second.

First: CCCN(CCC)C(=O)c1ccccc1C
Second: CCCCN(CCCC)C(=O)c1cccc(C)c1
The growth inhibition of the first is lower: 2.9% for the first, 14.1% for the second.

Going from `OCC(O)COc1ccc(F)cc1` (stereo not given) to `CCOC1=Nc2ccccc2C1(C)CCO` (stereo not given), the growth inhibition rises from -12.1% to -4.3%.

First: COc1cc(/C=C/C(=O)O)ccc1O
Second: CCCCNC(=O)/C(=C\c1ccc(OC)c(OC)c1)NC(=O)c1ccccc1
The growth inhibition of the first is higher: 17.6% for the first, -21.6% for the second.

Compared with `COC(=O)c1c(C)nc(C)c(N=O)c1-c1ccccc1C(F)(F)F`, `COC(=O)c1c(C)ccc(C)c1Nc1cc(C)ccc1C` is higher in growth inhibition: -44.6% for the first, -15.7% for the second.

First: Cc1c2ccccc2nc(CS(C)(=O)=O)[n+]1[O-]
Second: CCOC(=O)c1cnc2sc3ccc4ccccc4c3n2c1=O
The growth inhibition of the first is lower: -5.5% for the first, 60.7% for the second.

First: O=P1(NC23CC4CC(CC(C4)C2)C3)OC(CCl)=NC1c1ccc(C2N=C(CCl)OP2(=O)NC23CC4CC(CC(C4)C2)C3)cc1 (stereo not given)
Second: Cc1nc(-c2ccc(N=Cc3ccc(N4CCC5(CCCCC5)CC4)cc3)cc2)cs1
The growth inhibition of the first is lower: -57.2% for the first, -3% for the second.

Going from `CN(C)C(=O)NCCN(CCNC(=O)N(C)C)C(=O)N(C)C` to `CCOC(=O)C(=O)C(NC(=O)Cc1ccccc1)C(=O)OCC` (stereo not given), the growth inhibition rises from -4.15% to 17.1%.

Going from `CN(/C(=N/C(=S)NCc1ccccc1)SCc1ccccc1)c1ccccc1` to `CC1Sc2ccccc2-c2[nH]c3ccccc3c21` (stereo not given), the growth inhibition rises from 58% to 66.1%.

Going from `Cc1cc(=O)c2c(o1)C(=O)c1occc1C2=O` to `O=C1c2ccccc2C(=O)N1CCCCCCS(=O)(=O)Cl`, the growth inhibition rises from -13% to 0.55%.

First: COC1CCC2C3CCC(C3)C12 (stereo not given)
Second: CCCC(=O)NC1CCCCC1
The growth inhibition of the first is higher: -10.2% for the first, -23.1% for the second.

First: O=C(c1ccc(Cl)cc1)c1ccccc1C(=O)c1ccc(Cl)cc1
Second: O=C(N/N=C(\c1nc2ccc(Cl)cc2[nH]c1=O)C(O)c1ccccc1Cl)c1ccncc1 (stereo not given)
The growth inhibition of the first is lower: 15.1% for the first, 37% for the second.

Compared with `CCOC(=S)SCC(=O)CSC(=S)OCC`, `CCCCCP(=O)(O)O.[Cu+2]` is lower in growth inhibition: 2.15% for the first, -14.2% for the second.

Compared with `COc1c2c(cc3c1C(CCCc1ccccc1)N(C)CC3)OCO2` (stereo not given), `c1ccc(CN2CCOC2)cc1` is lower in growth inhibition: 28.6% for the first, -35.6% for the second.

First: NC(=O)Nc1nc2ccccc2[nH]1
Second: C=C1CCCC(C)(C)[C@@H]1CC/C(C)=C/Cn1c2cccc(=O)c-2nc2ccccc21
The growth inhibition of the first is lower: 3.4% for the first, 19.2% for the second.

Going from `CCS(=O)(=O)/C=C/c1cccs1` to `C=C1CC2(OC1=O)c1ccccc1C=Cc1ccccc12`, the growth inhibition rises from -17.6% to 50.4%.

For `CC1NC(=O)OC12CCCCC2` (stereo not given), the growth inhibition was -30.4%.

In the case of `C[C@H](CCC1=NCCN1)[C@H]1CC[C@H]2[C@@H]3CC[C@@H]4C[C@H](O)CC[C@]4(C)[C@H]3CC[C@]12C`, the growth inhibition is reported as 91% (active).
